Records with an inconclusive call do not appear. Activity calls are given as the source filed them. Calls follow the shape of the dose curve; as a rule, active = well fitted curve in the direction sought with a large enough effect; inconclusive = small, poorly fitted or top-dose-only effect, or another doubt; inactive = no such curve, though single readings can be large; an effect the other way counts as inactive or inconclusive.
Assays:
[1] = biological target: Rap guanine nucleotide exchange factor 3 (Homo sapiens) (UniProt O95398); experiment: Confirmatory qHTS for antagonist of cAMP-regulated guanine nucleotide exchange factor 3 (EPAC1) (AID 1645880); also: nearly all actives have a fitted effect of over 55% in size; also: potency is read from the fitted curve at half-maximal effect
Sequence of Rap guanine nucleotide exchange factor 3 (Homo sapiens) (O95398 whole entry, looked up): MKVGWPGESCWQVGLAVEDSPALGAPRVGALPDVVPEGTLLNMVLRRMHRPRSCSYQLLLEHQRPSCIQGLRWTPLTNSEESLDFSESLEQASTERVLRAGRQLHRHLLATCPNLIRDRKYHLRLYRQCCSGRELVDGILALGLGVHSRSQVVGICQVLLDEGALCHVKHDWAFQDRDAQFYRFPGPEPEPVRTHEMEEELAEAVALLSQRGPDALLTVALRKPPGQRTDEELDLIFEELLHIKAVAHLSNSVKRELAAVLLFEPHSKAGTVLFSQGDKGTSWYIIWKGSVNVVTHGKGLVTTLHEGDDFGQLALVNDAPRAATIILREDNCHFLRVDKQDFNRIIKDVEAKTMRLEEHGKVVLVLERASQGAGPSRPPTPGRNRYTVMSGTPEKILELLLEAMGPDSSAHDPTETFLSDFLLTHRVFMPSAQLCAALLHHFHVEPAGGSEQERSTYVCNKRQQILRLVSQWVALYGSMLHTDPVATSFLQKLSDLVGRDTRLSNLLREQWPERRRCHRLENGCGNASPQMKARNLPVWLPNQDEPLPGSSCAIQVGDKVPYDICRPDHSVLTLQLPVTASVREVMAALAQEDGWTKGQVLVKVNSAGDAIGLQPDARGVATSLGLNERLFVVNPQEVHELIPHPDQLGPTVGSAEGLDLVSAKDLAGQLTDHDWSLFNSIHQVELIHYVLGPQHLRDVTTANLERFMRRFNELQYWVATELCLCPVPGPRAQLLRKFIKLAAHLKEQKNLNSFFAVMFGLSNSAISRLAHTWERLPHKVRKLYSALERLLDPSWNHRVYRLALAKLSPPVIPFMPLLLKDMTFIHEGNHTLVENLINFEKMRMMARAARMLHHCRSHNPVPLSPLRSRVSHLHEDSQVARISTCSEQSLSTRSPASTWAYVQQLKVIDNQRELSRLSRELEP
Procedure, shortened: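 Nucleotide exchange uses 100 nM EPAC1, 250 nM RAP1B-BODIPY-GDP and 50 uM GDP, with compounds in a concentration-titration series. After 5 min at room temperature, fluorescence (480 nm ex/540 nm em) is read every 5 min for 30 min. Data are normalized to control ATA and DMSO.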

[2] = biological target: Rap guanine nucleotide exchange factor 3 (Homo sapiens) (UniProt O95398); experiment: Confirmatory qHTS for agonist of cAMP-regulated guanine nucleotide exchange factor 3 (EPAC1) (AID 1645881);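 also: EPAC1 catalysed release of BODIPY-GDP from Rap1B seen as fluorescence loss; 100% = effect of cAMP agonist control; nearly all actives have a fitted effect of over 75% in size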
[3] = biological target: Rap guanine nucleotide exchange factor 4 (Homo sapiens) (UniProt Q8WZA2); experiment: Confirmatory qHTS for agonist of cAMP-regulated guanine nucleotide exchange factor 4 (EPAC2) (AID 1645884);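 also: nucleotide exchange releases bodipy-GDP from Rap1 and this lowers its fluorescence; % is scaled to controls: 0 for no effect and ±100 for the full control effect; nearly all actives have a fitted effect of over 65% in size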
Sequence of Rap guanine nucleotide exchange factor 4 (Homo sapiens) (Q8WZA2 whole entry, looked up): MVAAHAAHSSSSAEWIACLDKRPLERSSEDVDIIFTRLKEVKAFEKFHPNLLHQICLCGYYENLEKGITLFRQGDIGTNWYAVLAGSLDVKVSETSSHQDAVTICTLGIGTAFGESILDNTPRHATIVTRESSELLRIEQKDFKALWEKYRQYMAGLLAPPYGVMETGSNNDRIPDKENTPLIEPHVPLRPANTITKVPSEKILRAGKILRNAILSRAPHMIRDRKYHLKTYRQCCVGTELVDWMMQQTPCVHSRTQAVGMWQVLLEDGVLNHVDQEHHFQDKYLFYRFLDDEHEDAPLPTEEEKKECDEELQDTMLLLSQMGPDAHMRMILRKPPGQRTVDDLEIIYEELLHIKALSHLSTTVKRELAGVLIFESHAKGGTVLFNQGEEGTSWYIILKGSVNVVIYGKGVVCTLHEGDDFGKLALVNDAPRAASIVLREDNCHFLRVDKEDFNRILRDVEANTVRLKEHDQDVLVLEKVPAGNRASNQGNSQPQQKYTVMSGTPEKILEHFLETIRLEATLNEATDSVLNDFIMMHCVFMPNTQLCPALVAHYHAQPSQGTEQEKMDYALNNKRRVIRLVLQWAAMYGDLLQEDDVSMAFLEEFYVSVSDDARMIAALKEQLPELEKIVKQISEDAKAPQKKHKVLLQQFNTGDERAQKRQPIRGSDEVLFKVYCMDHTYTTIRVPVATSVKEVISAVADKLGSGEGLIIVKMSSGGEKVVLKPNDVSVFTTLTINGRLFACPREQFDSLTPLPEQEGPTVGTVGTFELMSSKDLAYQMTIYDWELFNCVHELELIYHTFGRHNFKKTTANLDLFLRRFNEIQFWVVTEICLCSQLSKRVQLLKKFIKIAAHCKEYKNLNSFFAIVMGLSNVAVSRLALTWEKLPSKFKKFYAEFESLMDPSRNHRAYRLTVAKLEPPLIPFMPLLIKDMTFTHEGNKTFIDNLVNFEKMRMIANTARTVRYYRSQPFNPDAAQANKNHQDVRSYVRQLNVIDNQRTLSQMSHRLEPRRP

[4] = biological target: Rap guanine nucleotide exchange factor 4 (Homo sapiens) (UniProt Q8WZA2); experiment: Confirmatory qHTS for antagonist of cAMP-regulated guanine nucleotide exchange factor 4 (EPAC2) (AID 1645885); also: nearly all actives have a fitted effect of over 25% in size; also: potency is read from the fitted curve at half-maximal effect; as to activity change, negative = inhibition: % is scaled to controls: 0 for no effect and ±100 for the full control effect
[5] = biological target: Rap guanine nucleotide exchange factor 3 (Homo sapiens) (UniProt O95398); experiment: Counterscreen qHTS for antagonist of cAMP-regulated guanine nucleotide exchange factor 3 (EPAC1) (AID 1645888);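 also: fluorescence loss as bound BODIPY-GDP is released from Rap1B; % of control where 0% means no effect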
Procedure, shortened: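 Rap1B-BODIPY-GDP 250 nM + GDP 50 uM; cpds 7-pt, final 9.74 nM–152 uM (activator mode) or from 7.32 nM upwards (inhibitor mode); RT; FI 480/540 nm at 5 and 30 min, then ± cAMP, reread.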

CCCN1C(=O)c2ccccc2NC1c1ccc(OC)cc1OC (stereo not given)
inactive: Potency [1] | Potency [2] | Potency [3] | Potency [4] | Potency [5]

COC(=O)c1ccc(CNC(=O)/C=C/[C@H]2O[C@@H](n3cc(C)c(=O)[nH]c3=O)C[C@@H]2O)cc1
inactive: Potency [1] | Potency [2] | Potency [3] | Potency [4] | Potency [5]

CCOc1ccc(S(=O)(=O)N2CCCCC2)c2ccccc12
inactive: Potency [1] | Potency [2] | Potency [3] | Potency [4] | Potency [5]

COc1cccc(C2=NN(C(=O)c3ccco3)C(O)(C(F)(F)F)C2)c1 (stereo not given)
inactive: Potency [1] | Potency [2] | activation [3] 1.71% [at 17.1 µM, percent relative to cAMP agonist control] | Potency [4] | activity change, negative = inhibition [5] -10.8% [at 30.8 µM]

CCOc1cc(/C=C2\C(=N)N3N=C(S(C)(=O)=O)SC3=NC2=O)ccc1OCCOc1cccc(OC)c1
inactive: Potency [2] | Potency [3] | Potency [4] | Potency [5]
active: Potency [1] 19 µM

CC(=O)N(C(C)=O)N1C(=O)c2cccc3c(N4CCOCC4)ccc(c23)C1=O
inactive: Potency [1] | Potency [2] | activation [3] 18.1% [at 17.1 µM, percent relative to cAMP agonist control] | Potency [4] | activity change, negative = inhibition [5] 16.3% [at 30.8 µM]

COC1C(CO)OC(n2c3c(Cl)cccc3c3c4c(c5c6cccc(Cl)c6[nH]c5c32)C(=O)NC4=O)C(O)C1O (stereo not given)
inactive: Potency [1] | Potency [2] | Potency [3] | Potency [4] | Potency [5]

Cc1ccc(F)c(NC(=O)/C(C#N)=C(\O)c2ccc(C(C)(C)C)cc2)c1
inactive: Potency [2] | activation [3] -11.9% [at 17.1 µM, percent relative to cAMP agonist control] | Potency [4] | activity change, negative = inhibition [5] 8.44% [at 30.8 µM]
active: Potency [1] 8.91 µM

CCOc1ccc(-n2c(=O)[nH]cc(C(=O)Nc3ccc(OC)c(OC)c3)c2=O)cc1
inactive: Potency [1] | Potency [2] | Potency [3] | Potency [4] | Potency [5]

CCCOc1cccc(C2C(C(=O)c3cccs3)=C(O)C(=O)N2Cc2cccnc2)c1 (stereo not given)
inactive: Potency [1] | Potency [2] | activation [3] 2.94% [at 17.1 µM, percent relative to cAMP agonist control] | Potency [4] | activity change, negative = inhibition [5] -13.9% [at 30.8 µM]

CC(=O)NC(c1ccccc1)c1cc(Cl)c2cccnc2c1O (stereo not given)
inactive: Potency [1] | Potency [2] | Potency [3] | Potency [4] | Potency [5]

CC(C)O/C(=N\S(=O)(=O)c1ccc(Cl)cc1)c1ccccc1
active: Potency [4] 16.9 µM
inactive: Potency [1] | Potency [2] | Potency [3] | Potency [5]

COc1cc2cnc(-c3ccccc3)c(C(=O)c3ccc(F)cc3)c2cc1OC
inactive: Potency [1] | Potency [2] | activation [3] 4.26% [at 17.1 µM, percent relative to cAMP agonist control] | Potency [4] | activity change, negative = inhibition [5] -6.2% [at 30.8 µM]

Cc1ccc(O)c(N=Cc2cc(Cc3ccccc3)cc([N+](=O)[O-])c2O)c1
active: Potency [1] 33.8 µM | Potency [4] 47.8 µM
inactive: Potency [2] | Potency [3] | Potency [5]

Cc1ncc(CO)c(/C=N/NC(=O)c2cc(Br)ccc2O)c1O
inactive: Potency [1] | Potency [2] | activation [3] 0% [at 17.1 µM, percent relative to cAMP agonist control] | Potency [4] | activity change, negative = inhibition [5] -9.07% [at 30.8 µM]

CNC(=O)c1c(NC(=O)C2=COCCO2)sc(C)c1C
inactive: Potency [1] | Potency [2] | Potency [3] | Potency [4] | Potency [5]

c1ccc(CN(Cc2ccccc2)c2c3c(nc4ncnn24)CCC3)cc1
inactive: Potency [1] | Potency [2] | Potency [3] | Potency [4] | Potency [5]

CCN(CC)CCn1c2c(c(SCC(=O)Nc3nc4ccccc4s3)nc1=O)CCCC2
inactive: Potency [1] | Potency [2] | Potency [3] | Potency [4] | Potency [5]

COC(=O)c1cc2sc(C)cc2n1Cc1ccccc1
inactive: Potency [1] | Potency [2] | Potency [3] | Potency [4] | Potency [5]

OC(c1ccc(Cl)c(Cl)c1)c1ncc(-c2ccc(Cl)cc2)[nH]1 (stereo not given)
inactive: Potency [1] | Potency [2] | activation [3] -3.18% [at 17.1 µM, percent relative to cAMP agonist control] | Potency [4] | activity change, negative = inhibition [5] -2.17% [at 30.8 µM]

CCOC(=O)C1=C(C)Nc2nnnn2C1c1ccc(OC)c(Br)c1 (stereo not given)
inactive: Potency [1] | Potency [2] | activation [3] 8.47% [at 17.1 µM, percent relative to cAMP agonist control] | Potency [4] | activity change, negative = inhibition [5] 1.39% [at 30.8 µM]

CN1CCN(C(CNC(=O)c2ccc(Br)o2)c2ccc(F)cc2)CC1 (stereo not given)
active: Potency [4] 1.69 µM
inactive: Potency [1] | Potency [2] | activation [3] 4.5% [at 17.1 µM, percent relative to cAMP agonist control] | activity change, negative = inhibition [5] -2.27% [at 30.8 µM]

COc1ccccc1C(=O)NC(=O)COC(=O)C1CC1
inactive: Potency [1] | Potency [2] | Potency [3] | Potency [4] | Potency [5]

COc1ccc(C(=O)c2c(-c3ccc(OC)cc3)oc3ccccc23)cc1
active: Potency [4] 15.1 µM
inactive: Potency [1] | Potency [2] | Potency [3] | Potency [5]

O=C(/C=C/c1ccc(Cl)cc1)Nc1nccs1
inactive: Potency [1] | Potency [2] | activation [3] 2.3% [at 17.1 µM, percent relative to cAMP agonist control] | Potency [4] | activity change, negative = inhibition [5] -6.03% [at 30.8 µM]

COc1ccc(-n2c(SCC(=O)Nc3nccs3)nc3c(c2=O)SC(C)C3)cc1 (stereo not given)
inactive: Potency [1] | Potency [2] | Potency [3] | Potency [4] | Potency [5]

O=C(c1ccccc1)N1CCN(CCc2ccccn2)CC1
inactive: Potency [1] | Potency [2] | Potency [3] | outcome [4] inactive [at 12.7 µM] | Potency [5]

Cc1c(C(=O)NCc2ccc(F)cc2)sc(=O)n1Cc1ccccc1F
inactive: Potency [1] | Potency [2] | Potency [3] | Potency [5]
active: Potency [4] 67.5 µM

COc1cc2cc(CNc3ccc(C)cc3)c(=O)n(CC(=O)Nc3ccc(F)cc3F)c2cc1OC
inactive: Potency [1] | Potency [2] | Potency [3] | Potency [4] | Potency [5]

Cc1cccc(CC2C(=O)Nc3ccccc32)c1 (stereo not given)
inactive: Potency [1] | Potency [2] | Potency [3] | Potency [4] | Potency [5]

CCCNC(=O)c1ccc2c(=O)c(O)c(-c3ccsc3)[nH]c2c1
inactive: Potency [1] | Potency [2] | activation [3] -5.87% [at 17.1 µM, percent relative to cAMP agonist control] | Potency [4] | activity change, negative = inhibition [5] -0.0367% [at 30.8 µM]

Cc1[nH][nH]c(=O)c1C(c1c(C)[nH][nH]c1=O)c1cn(Cc2ccccc2Cl)c2ccccc12
inactive: Potency [2] | Potency [3] | Potency [4] | Potency [5]
active: Potency [1] 75.7 µM

NC(=O)C1CCN(C(=O)Nc2csc3ccccc23)CC1
active: Potency [4] 12 µM
inactive: Potency [1] | Potency [2] | Potency [3] | Potency [5]

CCOC(=O)C1CCCCN1C(=O)c1oc2c(Cl)cc(C)cc2c1C (stereo not given)
inactive: Potency [1] | Potency [2] | Potency [3] | Potency [4] | Potency [5]

COc1ccc(C(=O)Nc2ccc(-c3cc4ccccc4oc3=O)c(C)c2)cc1OC
inactive: Potency [1] | Potency [2] | Potency [3] | Potency [4] | Potency [5]

Nc1nc2c(ncn2[C@@H]2O[C@H](CNCc3ccccc3)[C@@H](O)[C@H]2O)c(=O)[nH]1
inactive: Potency [1] | Potency [2] | Potency [3] | Potency [4] | Potency [5]

CCN(CCNC(=O)C1CCN(S(=O)(=O)c2cccc3cccnc23)CC1)c1ccccc1
inactive: Potency [1] | Potency [2] | Potency [3] | Potency [4] | Potency [5]

COc1ccc(CN2C(=O)CN(S(C)(=O)=O)CC2(C)C(=O)Nc2c(C)cccc2C)cc1OC (stereo not given)
inactive: Potency [1] | Potency [2] | activation [3] 5.79% [at 17.1 µM, percent relative to cAMP agonist control] | Potency [4] | activity change, negative = inhibition [5] -5.99% [at 30.8 µM]

CC(C)Cn1c(N)c(C(=O)NCC2CCCO2)c2nc3ccccc3nc21 (stereo not given)
inactive: Potency [2] | Potency [3] | Potency [4] | Potency [5]
active: Potency [1] 21.3 µM

CC(C)(C)c1ccc(N=C2SCC(=O)N2Cc2cccs2)cc1
inactive: Potency [1] | Potency [2] | Potency [3] | Potency [4] | Potency [5]

O=C(O)CCn1cc(/C=C2\NC(=S)N(c3ccccc3)C2=O)c(-c2ccc(Br)cc2)n1
inactive: Potency [1] | Potency [2] | Potency [3] | Potency [4] | Potency [5]

Cc1cc(C)cc(NC(=O)N2CCC(CN3CCc4ccccc4C3)CC2)c1
inactive: Potency [1] | Potency [2] | Potency [3] | Potency [4] | Potency [5]

COc1cccc(CN2C(=O)C3(SCC(=O)N3c3ccc(F)cc3)c3ccccc32)c1 (stereo not given)
inactive: Potency [1] | Potency [2] | Potency [3] | Potency [4] | Potency [5]

CC1=NOC(=O)/C1=C\c1ccc(-c2cc(Cl)ccc2Cl)o1
active: Potency [1] 23.9 µM | Potency [4] 75.7 µM
inactive: Potency [2] | Potency [3] | Potency [5]

O=C(NN1C(=O)/C(=C/c2ccc(O)c(O)c2)SC1=S)c1ccccc1
active: Potency [1] 7.57 µM
inactive: Potency [2] | Potency [3] | Potency [4] | Potency [5]

CCOC(=O)CSc1nc(C)c2cc(C)c(C)cc2n1
inactive: Potency [1] | Potency [2] | Potency [3] | Potency [4] | Potency [5]

COc1ccc(C(=O)N(Cc2ccccc2)c2cccc(C)c2)c(OC)c1OC
inactive: Potency [1] | Potency [2] | Potency [3] | Potency [4] | Potency [5]

O=C(c1ccccc1[N+](=O)[O-])N1CCN(c2ccc(N3CCOCC3)nn2)CC1
inactive: Potency [1] | Potency [2] | Potency [3] | Potency [4] | Potency [5]

Source: PubChem BioAssay (NCATS)
